Screening results from PubChem.
Most compounds without a hit are left out; they make up all but 5.2% or so of the library.
Tau fibril FP = tau fibrillization inhibition (FP) | K18 P301L tau heparin fibrillization, Alexa594 FP, 6 h | 280,000 compounds, 0.39% hits | AID 1468 | Potency, µM (titrated, usually from 57.7 µM), without a hit: top-dose activity, negative = inhibition, usual class: inhibitors; note: potency is the fitted concentration of half-maximal effect; nearly all actives have a fitted effect of over 55% in size
Target sequence (P10636 561-689 P618L limits assumed): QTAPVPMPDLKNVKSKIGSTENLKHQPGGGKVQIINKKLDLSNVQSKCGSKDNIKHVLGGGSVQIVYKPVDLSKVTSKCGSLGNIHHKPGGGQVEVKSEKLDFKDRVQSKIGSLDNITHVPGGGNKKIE
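Heparin (20 uM) drove fibril formation of recombinant tau K18 P301L, 15 uM unlabeled with 0.24 uM Alexa 594 label, for 6 hr at 37 C in 100 mM sodium acetate pH 7. Fluorescence polarization (555/632 nm) read 1 hr after 30 uM ThT.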
Coupling enz = coupling enzyme interference in Giardia aldolase counter-screen; coupling enzyme system counterscreen, AmpLite Red fluorescence; activity change, negative = inhibition, % at 58.2 µM, hits read low; 290,000 compounds, 0.67% hits; AID 2472; in the data active = activity change below about -30%
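Compounds tested against the coupling enzymes alone at 57.5 uM final; readout was AmpLite Red fluorescence (525/598 nm) after 20 min at RT.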
Tau fibril ThT = tau fibrillization inhibition (ThT binding) | P10636 | recombinant tau K18 P301L, heparin-induced fibrillization, ThT fluorescence | Potency, µM (top dose mostly 57.4 µM), for the others: top-dose activity, negative = inhibition, hits mostly inhibitors | 270,000 compounds, 2.1% hits; note: potency is the fitted concentration of half-maximal effect; nearly all actives have a fitted effect of over 55% in size
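Heparin-induced (20 uM) aggregation of recombinant human K18 P301L tau, 15 uM unlabeled with 0.24 uM labeled, pH 7 acetate buffer, 6 hr at 37 C with compound. Fibrils quantified by 30 uM ThT fluorescence after 1 hr ambient incubation.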
Tau fluor counter = counter-screen for tau fibril formation inhibitors | Potency, µM (titrated, usually from 57.7 µM), without a hit: top-dose activity change, negative = decrease | 280,000 compounds, 0.93% hits | tau K18 P301L (four-repeat tau fragment) Alexa594 fluorescence, heparin fibrillization; note: potency is the fitted concentration of half-maximal effect; nearly all actives have a fitted effect of over 55% in size
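Human K18 P301L tau (15 uM unlabeled plus 0.24 uM Alexa 594-labeled, final) in 100 mM sodium acetate pH 7 was mixed with compound and 20 uM heparin and incubated 6 hr at 37 C.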
Sfp inh = inhibitors of Bacillus subtilis Sfp phosphopantetheinyl transferase | 310,000 compounds, 3.5% hits | Q9F4F7 | AID 1490 | Potency, µM, without a hit: largest response in the series, negative = inhibition, actives largely listed as inhibitors | Biochemical Sfp PPTase activity, qHTS;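 note: the enzyme is Sfp with the accession as filed and its product quenches rhodamine fluorescence; potency is the fitted concentration of half-maximal effect; 0% = enzyme reaction without inhibitor and -100% = no enzyme wells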
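Sfp 15 nM + cpd, 15 min RT; start w/ rhodamine-CoA 5 uM, BHQ-2-YbbR 12.5 uM (final); 50 mM Hepes pH 7.6, 10 mM MgCl2, 0.01% NP-40, 0.01% BSA; read 525/598 nm at 0 and 30 min.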
* hit, by the source's call; ? = inconclusive; / = no result shown; ! = not active in a repeat; [ ] = remark or other dose. Unless noted, calls come from the whole dose curve; as a rule, active = well fitted curve in the direction sought with a large enough effect; inconclusive = small, poorly fitted or top-dose-only effect, or another doubt; inactive = no such curve, though single readings can be large; an effect the other way counts as inactive or inconclusive. Unless noted, % is set by controls: 0 for no effect and ±100 for the full control effect.

SMILES | Tau fibril FP | Coupling enz | Tau fibril ThT | Tau fluor counter | Sfp inh
COC(=O)C1=C(C(=O)OC)[C@@H]2Nc3ccccc3[C@@]23C[C@@H](C(=O)OC)N(S(=O)(=O)c2cccs2)C3=N1 | 0%[11.6 µM] | 1 | 2%[11.5 µM] | -7%[11.6 µM] | -7%
Cc1nn(CCCC(=O)NCCc2ccc(Cl)cc2)c(=O)c2c1sc1ccccc12 | 5% | / | 15% | -29% | /
Brc1ccc(N=Nc2ccc3ccccc3n2)cc1 | 2% | 3 | 1.1µM* | -16% | ?
COc1ccc(-c2cc(C(F)(F)F)nc(SCC(=O)NCC(C)C)n2)cc1OC | -6% | / | -2% | -8% | /
NCCS | ? | 4 | 16µM* | ? | 79µM*!
Nc1nc2ccccc2[nH]1 | / | 1 | / | / | 4%
CN1CCN(CCCNC(=O)c2ccc(/C=C3\Sc4ccccc4N(Cc4ccccc4F)C3=O)cc2)CC1 | ? | 2 | ? | -16% | 40µM*
C=CCNC(=O)c1ccc(-c2ccc([N+](=O)[O-])cc2)o1 | -2% | 5 | ? | -1% | 25µM*
CC(=O)c1cc(-c2ccccc2)n(CCC(=O)Nc2cc(C)cc(C)c2)c1C | -4% | / | -14% | -24% | /
Cc1nn2c3c(cnc2c1-c1ccc(F)cc1)C(=O)CC(c1ccccc1)C3 (centres undefined) | -7% | / | 0% | -6% | /
COc1ccc(/C=N/NC(=O)c2cccnc2)cc1CN1CCCc2ccccc21 | 8% | 1 | ? | 13µM*[quencher] | -20%
CNC(=O)c1nnsc1S(=O)(=O)c1ccc(Cl)cc1 | -7% | 1 | -9% | 0% | 7.1µM*
CNC(=O)/C(C#N)=c1\s/c(=C/C(=O)OC)c(=O)n1-c1ccccc1 | -9% | 3 | -14% | 1% | 8%
O=C(O)CCCN1C(=O)/C(=C/c2cn(-c3ccccc3)nc2-c2cccs2)SC1=S | ? | 8 | 16µM* | -4% | -29%
COc1cc(C(=S)N2CCOCC2)cc(OC)c1OS(=O)(=O)c1ccc(Cl)cc1 | / | 0 | / | / | 45µM*
CCOC(=O)c1cc(-c2ccc(F)cc2)n(CCC(=O)Nc2cc(OC)cc(OC)c2)c1C | -14% | / | -4% | -25% | /
COc1ccccc1N1CCN(C(=O)c2ccc3c(c2)NC(=O)C(CSCc2ccccc2C)N3)CC1 (centres undefined) | / | -2 | / | / | 50µM*
Brc1ccc(C2Nc3cccc4cccc(c34)N2)s1 | ? | -5 | 13µM* | ? | -18%
Cc1ccccc1Nc1nc(N)c(C(=O)c2ccccc2Cl)s1 | 3% | / | -9% | -22% | /
CCOC(=O)C1=C(O)/C(=C/c2cn(CC(=O)N3CCCC3)c3ccccc23)SC1=Nc1ccccc1 | -3% | 0 | ? | -3% | 32µM*
Cc1ccc(C)c(C(C)NC(=O)CC#N)c1 (centres undefined) | 0% | 0 | -1% | 4% | 6%
COc1cccc(/C=C/C(=O)c2c(O)cc(C)oc2=O)c1O | -4% | -2 | ? | -27% | 5%
CC(C)OP(=O)(OC(C)C)C1(NS(=O)(=O)c2ccc(Cl)cc2)C=C(Cl)C(=O)C(Cl)=C1 | / | 14 | / | / | 89µM*
Cn1cc(Br)c(NC(=O)/C=C/C(=O)O)n1 | -5% | 1 | -12% | -1% | 8.9µM*
CCCCNCC(=O)Nc1sc(C)c(C)c1C(=O)OCC | 9% | 4 | -8% | 0% | 6%
SMILES | Tau fibril FP | Coupling enz | Tau fibril ThT | Tau fluor counter | Sfp inh
O=C1NC(=S)S/C1=C/c1ccc(N2CCOCC2)o1 | 11% | -51* | -3% | -9% | ?
COC(=O)[C@@]1(Cc2ccc(OC)cc2)[C@H]2c3cc(C(=O)N4CCCC4)n(CCN4CNCC4=O)c3C[C@H]2CN1C(=O)c1ccccc1 | 1% | 2 | -7% | 5% | 9%
CN(C)c1cc(Cl)c2nonc2c1N | ? | -30* | 25µM* | ? | 89µM*
Cc1ccc(NC(=O)N2CC=C(c3c[nH]c4ccccc34)CC2)cc1Cl | -10% | / | 6.3µM* | 14µM*[quencher] | /
CCN(C(=O)CSc1nc2cc(S(=O)(=O)N(CC)CC)ccc2o1)C1CCS(=O)(=O)C1 (centres undefined) | / | -2 | / | / | 18µM*
Cc1ccc(/C=C2\SC(N3CCN(C(c4ccccc4)c4ccccc4)CC3)=NC2=O)o1 | 3% | -23 | 5% | 7% | 4µM*
COc1ccc(-c2c(C)c3ccc(O)c(CN4CCCCC4)c3oc2=O)cc1OC | -4% | / | 8% | 8% | /
NC(=O)CSCc1nc2ccccc2s1 | 0% | -1 | -13% | -9% | 56µM*
O=C(Cn1ncc2c([nH]c3ccccc32)c1=O)Nc1cccc(C(F)(F)F)c1 | ? | / | 23% | 3% | /
CC(C)Oc1ccc(CNC(=O)CCn2c(=O)c3cccn3c3ccc(F)cc32)cc1 | -7% | / | -14% | ? | /
CNC(=O)c1cc2cccc(OC)c2oc1=O | 5% | -2 | -3% | 3% | 17%
COC(=O)c1cc2sccc2n1CC(=O)Nc1ccc(OC)c(OC)c1 | 5% | / | -4% | -16% | /
COc1ccc(C2=CSC3=NNC4(CCCCC4)NN23)cc1 | 0% | 2 | 22µM* | -26% | -23%
Cn1cccc1/C=C1\SC(=S)N(NC(=O)c2cccc(Cl)c2)C1=O | -1% | 6 | 4µM* | ? | -24%
c1ccc(-c2cn3nc(-c4ccccc4)cnc3n2)cc1 | 11% | -6 | 4% | 3% | 1%
CCN(CC)c1ccc(C(=O)O)cc1 | -21% | -1 | -9% | -16% | 0%
COc1ccc(-n2c(=O)c3ccccc3n(CC(=O)NCCc3ccccc3)c2=O)c(OC)c1 | -4% | / | -4% | -14% | /
CNC(=S)N(CCc1c(C)[nH]c2ccc(C)cc12)Cc1ccco1 | ? | 0 | ? | ? | -5%
